# Reference: PubChem BioAssay AID602393 (Broad Institute, 2012)
# Out of some 350,000 compounds screened, about 7,000 (2%) were called active. The full list was thinned out, with actives kept by preference. A number with no mark means an inactive call. Cut-off read from the data, not from the text of the source: active = activation above about 40%; inconclusive = no clear call, values can overlap the other calls; inactive = below that.
# Test: raisers of Bmi1 knock-in reporter signal – mouse ES cells, Bmi1 luciferase knock-in, single point, esBAF inhibitor project, primary screen (AID 602393);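 note: 0% = median of the plate's neutral control wells and 100% = double that signal; a rise in the Bmi1 reporter signal indicates esBAF inhibition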
# Conditions: 24 h, at 12.5 µM, active compounds read high, 100% = twice the neutral-well signal
row,SMILES,reporter increase
1,O=C(NC(Cc1c[nH]c2ccccc12)C(=O)N/N=C/c1ccc(Br)cc1)c1cccs1 (centres undefined),4.44%
2,CC(=O)c1ccc(Nc2nc(C(N)c3ccccc3)cs2)cc1 (centres undefined),20.6%
3,CNC(=O)c1csc(-c2ccccc2)n1,13.5%
4,CCOC(=O)C1(Cc2ccccc2C)CCCN(C(=O)c2ccc(COC)o2)C1 (centres undefined),52.7% (active)
5,CN(C)c1cc[n+](Cc2ccccc2)cc1,12.9%
6,COc1ccccc1NC(=O)Nc1nc(CC(=O)Nc2ccccc2F)cs1,1.14%
7,C[C@@H]1CCCCO[C@H](CN(C)C(=O)NC2CCCCC2)[C@H](C)CN([C@H](C)CO)C(=O)c2cc(NC(=O)Nc3ccc(F)cc3)ccc2O1,4.59%
8,Cn1cnc(S(=O)(=O)N2C[C@@H](O)COC[C@@H]3O[C@H](CC(=O)NCc4ccc(F)cc4)CC[C@H]32)c1,-4.57%
9,O=C(NC[C@@H]1N[C@@H](CO)[C@H]1c1ccc(-c2cccnc2)cc1)c1cccc(F)c1,5.54%
10,O=C(NCc1ccccc1)c1onc(CSc2nc3ccccc3[nH]2)c1C(=O)NCc1ccccc1,-3.03%
11,C[C@@H]1CN([C@@H](C)CO)C(=O)c2cc(-c3cccnc3)cnc2O[C@H]1CN(C)Cc1ccc(-c2ccccc2)cc1,-1.47%
12,O=C1N=C(N2CCOCC2)S/C1=C\C=C/c1ccccc1,55.8% (active)
13,O=C(NC1CCCCC1)c1cc(C2CC2)on1,-10.1%
14,CN1CCN(C(=O)C[C@@H]2C[C@H]3c4cc(NC(=O)NC5CCCC5)ccc4O[C@H]3[C@H](CO)O2)CC1,0.154%
15,O=C(CN1CCN(c2ccc(Cl)cc2)CC1)c1ccccc1,-0.082%
16,CCOC(=O)Cc1csc(NC(=O)Nc2ccccc2)n1,47.4% (active)
17,O=C(CNC(=O)c1ccc2ccccc2c1)Nc1ncccc1O,51.4% (active)
18,COCc1cn(CC[C@H]2CC[C@H](NC(=O)Cc3cccnc3)[C@H](CO)O2)nn1,1.37%
19,O=C(Nc1ccccc1)c1ccccc1Br,22.5%
20,Cc1ccc(S/C(=N\S(=O)(=O)c2ccc(Cl)cc2)c2ccccc2)cc1,-7.08%

row,SMILES,reporter increase
1,Cc1ccc(S(=O)(=O)c2c(COC(=O)c3cccc(Cl)c3)c(-c3ccccc3)nn2C)cc1,12.1%
2,COc1ccc(C(=O)COC(=O)C(O)c2ccccc2)c(OC)c1 (centres undefined),67.1% (active)
3,CCCCOC(=O)c1[nH]c(C)c(C(=O)OC)c1C,78.5% (active)
4,CC(=O)N1[C@H](CO)[C@H](c2ccc(-c3ccccc3)cc2)[C@H]1CNC(=O)C1CC1,2.48%
5,O=C(NC1CCCCC1)N[C@H]1CC[C@H](CCNS(=O)(=O)c2ccc(F)cc2)O[C@H]1CO,12.9%
6,CCn1ccnc1CN(C)C(=O)c1cc(COc2ccc(Cl)cc2OC)on1,1.62%
7,CO[C@@H]1CN(C)C(=O)c2cc(NS(=O)(=O)CC(F)(F)F)ccc2OC[C@H](C)N(Cc2ccccn2)C[C@@H]1C,0.135%
8,COc1cccc(C(=O)Nc2ccc3c(c2)C(=O)N(C)[C@@H]2CC[C@H](CC(=O)NCCCN4CCOCC4)O[C@H]2CO3)c1,6.81%
9,C[C@@H]1CN([C@H](C)CO)C(=O)Cc2cc(NC(=O)CCCN(C)C)ccc2O[C@H]1CN(C)CC1CCCCC1,-2.32%
10,COc1ccc(C(=O)C2CCCN(C(=O)c3cc(C)on3)C2)cc1F (centres undefined),-6.1%
11,COc1ccc(NC(=O)Nc2ccc3c(c2)[C@@H]2C[C@H](CC(=O)N[C@@H](C)c4ccccc4)O[C@@H](CO)[C@@H]2O3)cc1,-1.34%
12,COc1cccc(NC(=O)C(=O)c2cn(CC(=O)N3CCOCC3)c3ccccc23)c1,20.7%
13,Cc1cccc(S(=O)(=O)N[C@H]2CC[C@@H](CCNS(=O)(=O)c3ccccc3F)O[C@H]2CO)c1,-0.839%
14,COc1cc(/C=N/N2CCN(c3ccccc3)CC2)ccc1OC(C)=O,7.78%
15,CCOC(=O)N1CCN(S(=O)(=O)c2ccc(OC)cc2)CC1,-4.19%
16,COc1ccc(-n2nc(C(=O)NCC(=O)N3CCC(C(N)=O)CC3)c3ccccc3c2=O)cc1OC,-4.41%
17,COc1cccc(/C=C/C(=O)Nc2ccc3c(c2)OCCO3)c1,52.9% (active)
18,Cc1cccc(NC(=O)COc2ccc(Br)cc2C)n1,35.7%
19,O=C(CNC(=O)c1cc2c(s1)CCC2)Nc1ccccc1Br,30.7%
20,C[C@H](CO)N1C[C@H](C)[C@H](CN(C)C(=O)NC2CCCCC2)OCCCC[C@H](C)Oc2ccc(NC(=O)Nc3ccc4c(c3)OCO4)cc2C1=O,55.8% (active)
